Reference: PubChem BioAssay (NCI)
Compounds without any hit were thinned out: in the full panel of roughly 83,000, 20% have a hit.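 The endpoint reported here, percent growth, reads 100 for growth as untreated, 0 for no net growth and -100 for all cells dead.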 Calls of active or inactive are those of the source. How the source made its calls: active means growth percent below 10; inactive means the rest.

System: MDA-MB-468 breast
Test: NCI-60 one-dose screen, 48 h (100 = growth as untreated, 0 = no growth, -100 = all killed)
Details: 10 µM unless noted

SMILES	growth
O=c1[nH]c(-c2ccc(Cl)cc2)cn1-c1ccc(-n2cc(-c3ccc(Cl)cc3)[nH]c2=O)cc1	103% (inactive)
COc1cc(NCCCCCN)c2ncccc2c1	114% (inactive)
Cc1cc(N)c2cc(NC(=O)/C=C\c3ccccc3Cl)ccc2n1	-81.1% (active)
Cc1cc(N2CCN(C)CC2)nc(NCc2cc(Nc3ccnc4cc(Cl)ccc34)ccc2F)n1	-60.4% (active)
O=C(Cc1nc2cc(Cl)c(Cl)cc2nc1CC(=O)c1cccnc1)c1cccnc1	33.8% (inactive)
N=C(N)c1ccc(-c2ccc(-c3ccc(Cl)cc3Cl)o2)cc1	-84.4% (active)
O=C1C(Cl)=C(Oc2ccccc2)C(=O)c2ccccc21	13% (inactive)
COc1cc(-c2nn(-c3cccc(NC(=O)c4ccc(Cl)c(C(F)(F)F)c4)c3)cc2-c2ccncc2)ccc1Cl	54.4% (inactive)
Cc1c(-c2csc(-n3nc(C(F)(F)F)cc3C(F)(F)F)n2)no[n+]1[O-]	81.2% (inactive)
Fc1ccc(Nc2ncnc3ccc(-c4cnc5[nH]ccc5c4)cc23)cc1Cl	-29.7% (active)
O=C1C=Cc2ncccc2C1=O	64.5% (inactive)
COc1cccc(-c2nc3sccn3c2-c2ccnc(NCCCNS(=O)(=O)c3cccc(F)c3)c2)c1	8.57% (active)
CC(C)N1CCN(Cc2ccc3c(NNC(=O)c4ccccc4)nc4cc(F)ccc4n23)CC1	-14.3% (active)
O=C1C(N2CCN(c3ccccc3)CC2)=C(Cl)C(=O)c2ncccc21	-62.8% (active)
CCOc1ccc(/C=N/Nc2cc(C)nc3ccc(Br)cc23)cc1	65.2% (inactive)
Cc1nn(-c2nc3ccccc3[nH]2)c2c1C(c1ccc(O)cc1)CC(=O)N2 (stereo not given)	92.8% (inactive)
Nc1nc(N)c2nc(-c3cccc(O)c3)c(-c3cccc(O)c3)nc2n1	10.4% (inactive)
O=[N+]([O-])C1CC2C=CC1C2 (stereo not given)	99.5% (inactive)
Cn1cc(-c2csc(-c3ccccc3)n2)c2cccnc21	-34% [100 µM] (active)
S=C(NCc1ccc2c(c1)OCO2)N1CCN(c2ncnc3c2oc2ccccc23)CC1	-11% (active)

SMILES	growth
CN1C(=O)C(=Cc2cn(Cc3ccccc3)c3ccc(Br)cc23)C(=O)N(C)C1=O	-49.4% (active)
CCN=Cc1c(O)c(O)c(C(C)C)c2cc(C)c(-c3c(C)cc4c(C(C)C)c(O)c(O)c(C=NCC)c4c3O)c(O)c12	55.7% (inactive)
COc1cc(C2C3=C(COC3=O)N(CCO)c3cc4c(cc32)OCO4)cc(OC)c1OC (stereo not given)	0.559% (active)
N#Cc1c(-c2ccccc2)nc2c(c(-c3ccc(Cl)cc3)nn2-c2ccccc2)c1-c1ccc([N+](=O)[O-])cc1	104% (inactive)
CCC12CCC3c4ccc(O)cc4CCC3C1CC(O)C2O (stereo not given)	58.4% (inactive)
COc1cccc(C(=O)NNC(=O)c2cccc3ccccc23)c1	111% (inactive)
O=C(/C=C/c1ccc(Br)cc1)c1ccccc1	96.3% (inactive)
CC(=O)N(C)c1ccc([N+](=O)[O-])cc1	101% (inactive)
COc1ccc(C(=O)/C=C/c2cccc([N+](=O)[O-])c2)c(OC)c1	-3.24% (active)
Cc1cc(C)cc(S(=O)(=O)n2ccc(-c3ccc4c(c3)CCC(C)(C)O4)n2)c1	54.6% (inactive)
COc1ccc(/C=C2/SC(=Nc3c(C)nn(-c4ccccc4)c3N)NC2=O)cc1	7.17% (active)
O=C(N/N=C/c1ccccc1O)c1ccccc1	12.1% (inactive)
COc1ccc(C(=O)c2sc3nc4c(c(C(F)(F)F)c3c2N)CN(C(C)=O)CC4)cc1OC	83.7% (inactive)
COC(=O)[C@]1(CCSC)N[C@H](c2cn(-c3ccccc3)nc2C)[C@@H]2C(=O)N(c3ccc(C)cc3)C(=O)[C@@H]21	127% (inactive)
COC1=CC(c2ccc[nH]2)=N/C1=C\c1[nH]c(C)c(C(=O)CCC(=O)Oc2ccc3c(c2)CCC2C3CC[C@]3(C)C(=O)CC[C@@H]23)c1C (stereo not given in full)	76.3% (inactive)
COc1cc(OC)c(S(N)(=O)=O)cc1C(=O)/C=C/c1ccc(C)cc1	-36.2% (active)
C=C1CCC2C3(C)COC(c4ccc(OC)cc4Br)OC3CCC2(C)C1/C=C/C1=CCOC1=O (stereo not given)	54.3% (inactive)
CCOC(=O)/C(=C\c1ccc(-c2ccccc2)cc1)C(C)=O	95% (inactive)
CC(C)C[C@H](NC(=O)Cn1ccc2ccccc2c1=O)B(O)O	0.399% (active)
CCN(C(=O)c1cc2ccccc2[nH]1)[C@H]1CCC[C@@H](NCc2ccc(OC)cc2)C1	80.7% (inactive)
